High-throughput results as filed in PubChem BioAssay.
This is one part of a sample in which hits are shown more often than they occur.
Chlamy TAG – inducers of TAG accumulation in Chlamydomonas, primary screen, qHTS, Chlamydomonas reinhardtii; Nile Red fluorescence, 72 h; hit rate 0.84% among 44,000; calls only at 10 µM (by protocol); AID 1159537, 2015; call rule not given here;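 note: hits raise Nile Red signal meaning more stored TAG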
* hit, by the source's call; i = inactive; + = active, no number.

SMILES	Chlamy TAG
CC(O)c1nc2ccccc2n1Cc1ccccc1Cl (stereo not drawn)	i
CC(C)c1ccc(CN2CCOCC2)cc1	+
Cc1ccc2nc(NC(=O)C3CCCCC3C(=O)O)sc2c1 (stereo not drawn)	i
Brc1cccc(OCCCCN2CCCC2)c1	i
OCC1CCCN(Cc2ccc3c(c2)Cc2ccccc2-3)C1 (stereo not drawn)	i
COc1ccc(CN2CCN(Cc3ccc(SC)cc3)CC2)c(OC)c1OC	i
COc1ccccc1CC(=O)NC1CC(C)(C)NC(C)(C)C1	i
COc1cccc(Oc2cc(=O)[nH]c(N)n2)c1	i
COc1ccc(NC2=C(N(C)C)C(=O)c3ccccc3C2=O)cc1	i
O=C(Nc1ccc2oc(-c3ccncc3)nc2c1)c1ccccc1	i
COc1ccc(-c2nc3c4c5c(sc4ncn3n2)CCCC5)cc1	i
COc1ccc(Cl)cc1S(=O)(=O)NCc1cccnc1	i
c1cc2c(cc1CNC1CCCC1)OCO2	+
Cc1cccc(NC(=O)c2cccc(N)c2)c1C	i
CN1CCN(CCOc2ccc(C(C)(C)c3ccccc3)cc2)CC1	+
Cc1nc(-c2c(C)[nH]c3ccccc23)cs1	i
O=C(NCc1ccccc1Cl)c1ccc(NS(=O)(=O)c2ccccc2)cc1	i
CCC(C)c1ccc(OCCN2CCCC2)cc1 (stereo not drawn)	+
COc1cccc(C(=O)N2CCN(c3ccc([N+](=O)[O-])c(NCCc4ccccc4)c3)CC2)c1	i
Cc1nc2c(c(=O)[nH]1)C(c1cccnc1)C(C#N)=C(N)O2 (stereo not drawn)	i
COc1cccc(CN2CCCN(C)CC2)c1	i
O=C(Nc1ccccc1C(=O)Nc1ccccc1Cl)c1ccncc1	+
COc1ccc(NS(C)(=O)=O)cc1OC	i
CC1CCCC(NC2CCN(Cc3ccccc3)CC2)C1 (stereo not drawn)	i
c1ccc(N2CCN(Cc3ccsc3)CC2)cc1	+
SMILES	Chlamy TAG
O=[N+]([O-])c1ccc(OCCCN2CCCC2)cc1	i
CCN(Cc1ccccc1)C(=O)C1CCN(CCCc2ccccc2)CC1	+
C=CCOc1ccc(C2C(=C(O)c3ccc(F)cc3)C(=O)C(=O)N2Cc2cccnc2)cc1 (stereo not drawn)	i
CC(=O)NS(=O)(=O)c1ccc(NC(=O)c2cccc([N+](=O)[O-])c2)cc1	i
Cc1ccc2nc(SCc3ccccc3)c(C=O)c(=O)n2c1	+
Cc1cc(Oc2ccc([N+](=O)[O-])cc2)nc(NCc2ccccc2)n1	i
CN(C)c1ccc(NC(=O)C(C)(C)Oc2ccc(Cl)cc2)cc1	i
Cc1c(-c2ccccc2)nc2ccccc2c1C(=O)N1CCCC1	i
O=C(c1ccccc1)c1ccc(NC(=O)c2ccccc2F)c(NC(=O)c2ccccc2F)c1	i
COc1cccc(NC2=C(N(C)C)C(=O)c3ccccc3C2=O)c1	+
Brc1ccccc1-c1cn2ccsc2n1	i
C=CCc1cc(OC)ccc1OCCn1ccnc1	i
O=[N+]([O-])c1ccc(N2CCOCC2)c(C2=NCCc3ccccc32)c1	i
OCCN1CCN(C2C3CC4CC(C3)CC2C4)CC1 (stereo not drawn)	+
O=C(Nc1ccccc1C#Cc1ccccc1)c1ccccc1F	i
Cc1cccc(C)c1NC(=O)c1ccc(-c2ccccc2[N+](=O)[O-])o1	i
O=C(Nc1ccc(Cl)cc1)c1ccc([N+](=O)[O-])cc1	i
Cc1sc2nc(SCC(=O)N3CCN(CCO)CC3)[nH]c(=O)c2c1C	i
Fc1ccccc1CSc1nnc(-c2ccncc2)n1-c1ccccc1	i
CCOc1ccc(C(=O)Nc2cccc(NC(=O)CC)c2)cc1Br	i
CC1CCCCN1S(=O)(=O)c1ccc(NC(=O)c2ccc(Cl)cc2Cl)cc1 (stereo not drawn)	+
CC1(C)CC(=O)C2=C(C1)OC(N)=C(C#N)C2c1ccccc1Cl (stereo not drawn)	i
Cc1cccc(C(=O)Nc2ccc(Br)cn2)c1	i
COc1ccc(OC)c(NC(=O)CSc2nnc(-c3ccc(Cl)cc3Cl)n2N)c1	i
CCOc1cc(CN2CCN(c3ccccc3OC)CC2)ccc1OC	i
SMILES	Chlamy TAG
Cc1cc(-n2nc(C)cc2C)nc(N)n1	i
COc1ccc(NC(=O)Nc2ccc(C)c(F)c2)cc1	i
C1=CC2CC1CC2CN1CCN(C2CCC(c3ccccc3)CC2)CC1 (stereo not drawn)	+
O=C(CN1CCCCC1)Nc1ncc(Cc2ccc(Br)cc2)s1	+
CC(=C1C(=O)CC(C)(C)CC1=O)N1CCCC1	i
Cc1[nH]nc(NN)c1Cl	i
Cc1ccc(C(=O)NCC(O)c2ccccc2)cc1 (stereo not drawn)	i
Clc1ccc(CN2CCSCC2)cc1	i
COc1ccc(CN2CCN(c3ncnc4sc5c(c34)CCCC5)CC2)cc1	+
CC(C)NC(=O)c1ccccc1NC(=O)c1ccc(N(C)S(=O)(=O)c2ccccc2)cc1	i
COc1ccc(C2C(=C(O)c3ccc(C)cc3)C(=O)C(=O)N2C)c(OC)c1 (stereo not drawn)	i
COc1ccc(C(CC(=O)O)c2ccc(OC)c(OC)c2)cc1OC	i
O=C(Nc1ccc2nc(-c3ccco3)c(-c3ccco3)nc2c1)N1CCOCC1	i
c1ccc(OCCCN2CCOCC2)cc1	i
c1cc2c(cc1Cn1nnc(-c3ccc4c(c3)OCO4)n1)OCO2	i
NC(=O)C1CCN(Cc2ccccc2)CC1c1ccccc1 (stereo not drawn)	i
O=[N+]([O-])c1ccc(CNC2CCCc3ccccc32)cc1 (stereo not drawn)	i
CN1CCN(Cc2ccc3c(c2)Cc2ccccc2-3)CC1	+
Cc1ccc(OCCCN2CCOCC2)cc1C	i
COc1ccc(I)cc1S(=O)(=O)N1CCN(c2ccc(F)cc2)CC1	i
O=C(Nc1ccccc1)OCCOc1ccccc1Cl	i
COc1ccc(CN2CCN(C/C=C/c3ccccc3)CC2)cc1	+
CC1(C)Oc2ccc(NC(=O)Cc3ccc(F)cc3)cc2O1	i
COc1ccc(NC(=O)C(=O)NCC(O)c2ccccc2)cc1 (stereo not drawn)	i
CN(C)c1ccc(NC(=O)c2cc3ccccc3o2)cc1	i
SMILES	Chlamy TAG
N#C/C(=C\c1ccc([N+](=O)[O-])cc1)c1nc(-c2ccc(F)cc2)cs1	i
C1=CCC(CN2CCN(Cc3ccco3)CC2)CC1 (stereo not drawn)	i
COc1ccc(C(=O)Nc2ccc(NC(C)=O)cc2)cc1I	i
CC(C)CN1CCC(C(=O)N2CCN(c3ccccc3F)CC2)CC1	i
Cc1cccc(C(=O)Nc2sc(C)c(C)c2C(=O)O)c1	i
Cc1ccc(Cl)cc1NC(=O)C(C)N(c1ccccc1)S(C)(=O)=O (stereo not drawn)	i
Fc1ccc(CN2CCN(Cc3cccnc3)CC2)cc1	i
O=S(=O)(c1ccc(Cl)cc1)N1CCN(C2CCCC2)CC1	i
Cc1cc(C)c(C)c(OCC(=O)NCCN2CCOCC2)c1	i
CN(CCC#N)C12CC3CC(CC(C3)C1)C2	+
c1coc(CN2CCN(C3CCCCC3)CC2)c1	+
CCOc1cccc(OCCN2CCCC2)c1	i
CN1CCN(CCCOc2ccc(Cl)cc2C(C)(C)C)CC1	i
Cc1ccc(C(C)C)cc1OCCCCN1CCOCC1	+
